Results reported in PubChem BioAssay.
The other results are listed elsewhere or left out. Calls of active or inactive are those of the source. Unless noted, no stated cut-off is given here; in the data, active means inhibition above about 30%; inactive means the rest.

How the values were obtained:
[1] = target: Nuclear receptor coactivator 3 (Homo sapiens) (UniProt Q9Y6Q9); assay: SRC3 coactivator transcriptional activity inhibitors, confirmation, cell-based, luminescence, quadruplicate (AID 588792;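 active means mean inhibition over 43.08%, the solvent-only control mean plus 3 SD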;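 further: 0% = DMSO treated cells and 100% = gossypol at 36 µM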); details: HEK293 GAL4-SRC3 luciferase reporter, at 3.6 µM, active compounds read high
Nuclear receptor coactivator 3 (Homo sapiens), sequence (Q9Y6Q9 whole entry, looked up, the tested form may be a part): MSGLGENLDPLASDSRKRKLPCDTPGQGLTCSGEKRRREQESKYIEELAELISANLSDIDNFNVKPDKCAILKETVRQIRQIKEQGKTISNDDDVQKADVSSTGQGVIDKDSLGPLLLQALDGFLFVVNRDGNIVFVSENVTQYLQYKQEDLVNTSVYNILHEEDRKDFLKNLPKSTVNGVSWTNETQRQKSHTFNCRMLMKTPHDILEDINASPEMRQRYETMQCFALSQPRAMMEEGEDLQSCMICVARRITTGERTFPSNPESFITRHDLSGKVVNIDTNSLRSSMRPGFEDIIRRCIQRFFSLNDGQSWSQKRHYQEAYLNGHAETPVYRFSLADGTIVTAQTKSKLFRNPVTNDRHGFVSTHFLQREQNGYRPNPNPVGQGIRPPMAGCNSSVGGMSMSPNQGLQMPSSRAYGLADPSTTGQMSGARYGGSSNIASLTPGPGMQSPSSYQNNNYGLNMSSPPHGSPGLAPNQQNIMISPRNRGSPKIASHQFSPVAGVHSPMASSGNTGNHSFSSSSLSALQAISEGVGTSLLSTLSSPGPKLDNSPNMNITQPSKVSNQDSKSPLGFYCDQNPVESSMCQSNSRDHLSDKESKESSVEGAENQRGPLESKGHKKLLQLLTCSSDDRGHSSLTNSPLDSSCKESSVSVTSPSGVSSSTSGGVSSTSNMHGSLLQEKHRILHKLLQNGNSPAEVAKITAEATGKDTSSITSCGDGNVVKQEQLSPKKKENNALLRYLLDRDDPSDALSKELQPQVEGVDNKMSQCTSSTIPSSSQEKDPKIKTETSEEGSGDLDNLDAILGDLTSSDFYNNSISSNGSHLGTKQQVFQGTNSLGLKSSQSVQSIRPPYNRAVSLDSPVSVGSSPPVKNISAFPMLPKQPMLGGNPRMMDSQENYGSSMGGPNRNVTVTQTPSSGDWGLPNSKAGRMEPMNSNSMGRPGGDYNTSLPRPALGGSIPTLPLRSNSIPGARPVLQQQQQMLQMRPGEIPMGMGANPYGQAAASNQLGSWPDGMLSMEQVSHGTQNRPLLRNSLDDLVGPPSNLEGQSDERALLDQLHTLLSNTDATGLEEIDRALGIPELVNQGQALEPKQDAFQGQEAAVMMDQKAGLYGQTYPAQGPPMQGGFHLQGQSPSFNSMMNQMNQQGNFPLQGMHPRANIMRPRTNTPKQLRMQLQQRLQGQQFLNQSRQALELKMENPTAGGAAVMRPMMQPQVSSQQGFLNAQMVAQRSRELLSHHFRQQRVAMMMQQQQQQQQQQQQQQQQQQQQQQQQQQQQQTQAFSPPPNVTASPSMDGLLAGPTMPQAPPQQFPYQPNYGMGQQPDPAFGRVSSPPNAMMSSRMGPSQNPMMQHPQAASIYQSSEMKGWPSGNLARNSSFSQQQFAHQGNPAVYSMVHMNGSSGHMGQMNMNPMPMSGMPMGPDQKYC

[2] = tested on: transactivating tegument protein VP16 (Human herpesvirus 1), Gal4-VP16 luciferase reporter; assay: VP16 transactivation inhibitors, counter-screen for SRC3 inhibitor project, cell-based, luminescence, high throughput (AID 588794); details: mammalian cells, VP16-driven luciferase reporter luminescence; at 3.6 µM; active compounds read high
[3] = target: Nuclear receptor coactivator 1 (Homo sapiens) (UniProt Q15788); assay: SRC1 coactivator transcriptional activity inhibitors, confirmation, cell-based, luminescence, quadruplicate (AID 588820;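 active means mean inhibition above 46.68%, the untreated control wells mean plus 3 SD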;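 further: 0% = DMSO wells and 100% = gossypol 36 µM treated wells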); details: HEK293 GAL4-SRC1 luciferase reporter, at 3.6 µM, active compounds read high
Nuclear receptor coactivator 1 (Homo sapiens), sequence (Q15788 whole entry, looked up, the tested form may be a part): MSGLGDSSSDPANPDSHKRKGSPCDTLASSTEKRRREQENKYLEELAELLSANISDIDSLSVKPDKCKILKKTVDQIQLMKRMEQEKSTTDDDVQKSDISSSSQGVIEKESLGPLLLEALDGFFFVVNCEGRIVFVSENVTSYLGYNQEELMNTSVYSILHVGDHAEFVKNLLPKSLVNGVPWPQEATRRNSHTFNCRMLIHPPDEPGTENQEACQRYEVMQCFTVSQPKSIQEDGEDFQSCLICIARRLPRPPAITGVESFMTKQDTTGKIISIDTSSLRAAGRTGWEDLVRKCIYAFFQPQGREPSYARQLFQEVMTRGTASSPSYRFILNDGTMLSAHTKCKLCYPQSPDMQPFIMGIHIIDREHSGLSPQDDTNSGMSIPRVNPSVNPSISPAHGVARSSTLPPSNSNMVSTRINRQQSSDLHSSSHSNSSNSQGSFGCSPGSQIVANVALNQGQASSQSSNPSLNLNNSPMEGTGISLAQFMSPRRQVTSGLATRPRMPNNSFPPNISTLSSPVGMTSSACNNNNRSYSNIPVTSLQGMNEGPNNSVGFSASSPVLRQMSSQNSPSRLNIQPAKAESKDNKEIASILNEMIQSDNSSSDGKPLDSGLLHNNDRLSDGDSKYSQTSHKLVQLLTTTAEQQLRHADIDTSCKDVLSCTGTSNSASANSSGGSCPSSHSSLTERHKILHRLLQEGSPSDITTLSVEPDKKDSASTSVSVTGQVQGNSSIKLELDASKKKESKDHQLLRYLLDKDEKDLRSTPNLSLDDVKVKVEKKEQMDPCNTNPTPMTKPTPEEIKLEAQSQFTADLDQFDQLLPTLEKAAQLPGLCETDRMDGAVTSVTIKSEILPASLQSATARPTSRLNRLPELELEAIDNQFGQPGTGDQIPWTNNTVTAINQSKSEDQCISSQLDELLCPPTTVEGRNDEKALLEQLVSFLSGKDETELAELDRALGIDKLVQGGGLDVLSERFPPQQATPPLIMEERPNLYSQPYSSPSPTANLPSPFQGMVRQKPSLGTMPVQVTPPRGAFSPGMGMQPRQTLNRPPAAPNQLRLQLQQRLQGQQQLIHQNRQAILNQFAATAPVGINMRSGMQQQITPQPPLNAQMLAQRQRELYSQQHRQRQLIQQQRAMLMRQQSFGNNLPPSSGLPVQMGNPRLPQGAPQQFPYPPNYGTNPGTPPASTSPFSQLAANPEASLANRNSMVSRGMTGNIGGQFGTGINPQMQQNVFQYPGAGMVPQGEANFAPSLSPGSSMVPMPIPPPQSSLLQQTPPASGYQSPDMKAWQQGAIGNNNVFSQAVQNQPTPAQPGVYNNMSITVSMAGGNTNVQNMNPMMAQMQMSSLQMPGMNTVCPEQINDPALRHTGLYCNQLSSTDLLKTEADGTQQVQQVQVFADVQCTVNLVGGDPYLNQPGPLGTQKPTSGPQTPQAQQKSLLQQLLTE

[4] = VP16 transactivation inhibitors, counter-screen for SRC1 inhibitor project, cell-based, luminescence, high throughput (AID 588824; in the data active means inhibition above about 25%); details: cell-based VP16 transactivation luciferase luminescence; at 3.6 µM; active compounds read high
[5] = StAR promoter reporter inhibitors, counter-screen for LRH-1 inverse agonist project, cell-based, luminescence, high throughput (AID 651611; in the data active means inhibition above about 28%); details: StAR promoter luciferase reporter counterscreen, at 3.6 µM, active compounds read high
[6] = target: Nuclear receptor subfamily 5 group A member 2 (Homo sapiens) (UniProt O00482); assay: LRH-1 (NR5A2) inverse agonists, retest, confirmation, cell-based, luminescence (AID 651613; in the data active means inhibition above about 42%;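 further: HEK293T cells co-transfected with LRH-1 and StAR promoter luciferase reporter; 0% = vehicle wells and 100% = parental cells lacking receptor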); details: cell-based LRH-1 luciferase reporter, inverse agonism; at 3.6 µM; active compounds read high
[7] = target: Steroidogenic factor 1 (Homo sapiens) (UniProt Q13285); assay: SF1 (NR5A1) inverse agonists, counter-screen for LRH-1 inverse agonist project, cell-based, luminescence, high throughput (AID 651614; in the data active means inhibition above about 44%;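 further: cells cotransfected with StAR promoter reporter and SF1 expression vector; 0% = vehicle on cells with receptor and 100% = vehicle on cells lacking receptor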); details: cell-based SF1 luciferase reporter, at 3.6 µM, active compounds read high
Steroidogenic factor 1 (Homo sapiens), sequence (Q13285 whole entry, looked up, the tested form may be a part): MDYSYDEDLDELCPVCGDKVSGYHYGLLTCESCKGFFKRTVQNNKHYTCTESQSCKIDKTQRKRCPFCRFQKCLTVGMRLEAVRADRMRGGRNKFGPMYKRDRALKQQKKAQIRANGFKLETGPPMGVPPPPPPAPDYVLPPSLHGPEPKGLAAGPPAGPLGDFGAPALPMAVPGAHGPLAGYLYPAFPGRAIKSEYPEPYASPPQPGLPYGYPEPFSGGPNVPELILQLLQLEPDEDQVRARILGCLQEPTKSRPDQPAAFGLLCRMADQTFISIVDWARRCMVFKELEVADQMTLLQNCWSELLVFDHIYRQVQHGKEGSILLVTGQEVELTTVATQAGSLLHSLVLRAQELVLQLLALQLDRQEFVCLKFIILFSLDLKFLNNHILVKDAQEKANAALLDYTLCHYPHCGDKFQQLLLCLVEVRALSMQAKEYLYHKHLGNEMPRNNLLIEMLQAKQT

[8] = VP16 transactivation reporter inhibitors, counter-screen for LRH-1 inverse agonist project, cell-based, luminescence, high throughput (AID 651615; in the data active means inhibition above about 33%); details: Gal4-VP16 luciferase reporter cells, at 3.6 µM, active compounds read high
[9] = target: Photoreceptor-specific nuclear receptor (Homo sapiens) (UniProt Q9Y5X4); assay: NR2E3 agonist confirmation in cells, cell-based, luminescence, CHO-S two-hybrid (AID 624378;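 active means average inhibition above a cutoff equal to the mean inhibition of all tested compounds plus one SD, cut at about 70% in these data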;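 further: 0% = DMSO in NR2E3 cells and 100% = DMSO in cells lacking NR2E3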); details: CHO-S mammalian two-hybrid NR2E3-NCOR, luciferase luminescence; at 3.98 µM; active compounds read high
[10] = GAL4-VP16 reporter modulators, confirmation, counter-screen for NR2E3 agonist project, cell-based, luminescence, CHO-S, high throughput (AID 624379;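 active means mean inhibition above a cutoff equal to the average over all tested compounds plus one standard deviation, cut at about 70% in these data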;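 further: 0% = DMSO with VP16-transfected cells and 100% = DMSO with cells lacking VP16; higher means less reporter light so more repression of VP16 activity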); details: CHO-S GAL4-VP16 luciferase reporter, at 3.98 µM, active compounds read high
[11] = tested on: transactivating tegument protein VP16 (Human herpesvirus 1); assay: VP16 transactivation reporter inhibitors, counter-screen for SRC2 inhibitor project, cell-based, luminescence, single concentration (AID 652007; in the data active means inhibition above about 36%); details: cell-based VP16 transactivation luciferase reporter, at 8.9 µM, active compounds read high
[12] = target: Nuclear receptor coactivator 2 (Homo sapiens) (UniProt Q15596); assay: SRC2 coactivator transcriptional activity inhibitors, confirmation, cell-based, luminescence, HEK293, triplicate (AID 652008;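 active means mean inhibition above 46.5%, the solvent-only control mean plus 3 SD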;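 further: 0% = DMSO-treated cells and 100% = Gossypol at 36 µM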); details: HEK293 GAL4-SRC2 luciferase reporter, at 8.9 µM, active compounds read high
Nuclear receptor coactivator 2 (Homo sapiens), sequence (Q15596 whole entry, looked up, the tested form may be a part): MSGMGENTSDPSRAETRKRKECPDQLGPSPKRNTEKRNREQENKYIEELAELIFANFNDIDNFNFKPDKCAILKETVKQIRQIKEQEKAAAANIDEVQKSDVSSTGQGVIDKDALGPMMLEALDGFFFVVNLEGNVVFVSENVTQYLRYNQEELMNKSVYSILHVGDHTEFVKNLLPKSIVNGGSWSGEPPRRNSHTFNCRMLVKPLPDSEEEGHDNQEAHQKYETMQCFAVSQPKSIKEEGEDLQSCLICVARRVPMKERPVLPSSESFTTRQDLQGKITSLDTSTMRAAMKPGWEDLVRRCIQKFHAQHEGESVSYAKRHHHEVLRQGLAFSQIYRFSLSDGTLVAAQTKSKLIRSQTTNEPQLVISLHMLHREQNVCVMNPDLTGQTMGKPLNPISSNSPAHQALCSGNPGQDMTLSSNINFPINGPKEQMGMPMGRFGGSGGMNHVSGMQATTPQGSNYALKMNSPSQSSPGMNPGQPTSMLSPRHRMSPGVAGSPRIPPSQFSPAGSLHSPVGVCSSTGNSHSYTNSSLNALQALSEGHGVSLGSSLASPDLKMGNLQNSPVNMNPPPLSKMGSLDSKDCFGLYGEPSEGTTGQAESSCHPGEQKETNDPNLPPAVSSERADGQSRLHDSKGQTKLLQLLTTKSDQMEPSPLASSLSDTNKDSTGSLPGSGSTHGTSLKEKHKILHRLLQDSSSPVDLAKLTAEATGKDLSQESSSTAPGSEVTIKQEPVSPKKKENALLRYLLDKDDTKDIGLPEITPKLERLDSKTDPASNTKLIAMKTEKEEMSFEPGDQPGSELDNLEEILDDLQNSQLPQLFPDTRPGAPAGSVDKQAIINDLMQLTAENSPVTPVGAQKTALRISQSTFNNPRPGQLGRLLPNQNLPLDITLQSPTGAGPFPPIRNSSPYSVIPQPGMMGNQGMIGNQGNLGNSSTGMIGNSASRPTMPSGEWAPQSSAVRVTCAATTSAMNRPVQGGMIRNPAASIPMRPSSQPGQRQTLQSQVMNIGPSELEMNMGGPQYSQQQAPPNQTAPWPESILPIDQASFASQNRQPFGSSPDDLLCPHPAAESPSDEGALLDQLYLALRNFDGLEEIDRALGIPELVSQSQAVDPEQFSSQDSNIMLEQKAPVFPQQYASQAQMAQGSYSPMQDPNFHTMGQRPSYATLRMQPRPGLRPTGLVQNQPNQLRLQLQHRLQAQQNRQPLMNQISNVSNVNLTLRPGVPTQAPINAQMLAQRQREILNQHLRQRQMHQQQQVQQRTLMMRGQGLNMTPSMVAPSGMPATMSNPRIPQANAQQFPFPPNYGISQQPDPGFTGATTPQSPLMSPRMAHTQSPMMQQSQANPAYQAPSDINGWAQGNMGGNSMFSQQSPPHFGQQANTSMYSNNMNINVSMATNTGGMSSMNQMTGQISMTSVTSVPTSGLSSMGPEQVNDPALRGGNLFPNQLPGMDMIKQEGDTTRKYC

[13] = Gal4-VP16 luciferase reporter inhibitors, counter-screen for COUP-TFII antagonist project, cell-based, luminescence, HEK293 (AID 687007; in the data active means inhibition above about 13%); details: at 8.5 µM, active compounds read high
[14] = target: COUP transcription factor 2 (Homo sapiens) (UniProt P24468); assay: NR2F2 transcriptional activity inhibitors, confirmation, cell-based, luciferase reporter, HEK293, triplicate (AID 687008;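 active means mean inhibition over three repeats above a set limit taken from the earlier primary screen, cut at about 38% in these data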;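 further: 100% = cells given the luciferase reporter alone without the COUP-TF2 vector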); details: HEK293 NGFI-A luciferase reporter, luminescence; at 8.5 µM; active compounds read high
[15] = target: Galanin receptor type 2 (Homo sapiens) (UniProt O43603); assay: GALR2 antagonists, retest of hits, confirmation, cell-based (AID 866; in the data active means inhibition above about 27%;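 further: cells stimulated with galanin at about its EC80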); details: GALR2-expressing cells, antagonist mode, at 4 µM, active compounds read high
[16] = inhibitors of NFAT-driven beta-lactamase reporter, confirmation, counter-screen for GALR2 antagonist project, CHO NFAT-bla cells, FRET readout (AID 867;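 active means inhibition above the mean inhibition across tested compounds plus 3 SD, cut at about 27% in these data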;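 further: 0% = 500 nM thapsigargin stimulated wells and 100% = unstimulated BSA only wells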); details: thapsigargin-stimulated, at 4.2 µM, active compounds read high
[17] = target: Receptor-interacting serine/threonine-protein kinase 2 (Homo sapiens) (UniProt O43353); assay: NOD2-RIPK2 binding disruptors, retest, confirmation, fluorescence, CHO cells, BLA complementation, triplicate (AID 624370;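 active means mean inhibition across replicates above a set limit taken from the earlier primary screen, cut at about 21% in these data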;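 further: 0% = DMSO-only wells and the high end = clavulanate BLA-blocked wells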); details: CCF4 FRET, at 4.98 µM, active compounds read high
[18] = beta-lactamase reporter inhibitors in CHO cells, confirmation, artefact control for NOD2-RIPK2 interaction inhibitor project, cell-based, CHO-K1 CMV-bla, CCF4 FRET, fluorescence (AID 624371;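 active means mean inhibition above the low-control mean inhibition plus three low-control SD, cut at about 11% in these data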;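 further: 0% = DMSO only wells and 100% = clavulanate high control wells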); details: CCF4 FRET ratio, counterscreen, at 4.98 µM, active compounds read high

Measured: inhibition

CN(C)c1cc[n+](CC(=O)c2ccc(-c3ccccc3)cc2)cc1
inactive: [1] 35.6% | [3] 35%
active: [2] 57.6% | [4] 66.5% | [5] 43.8% | [6] 82.3% | [7] 71.8% | [8] 67.9%

O=C1C(Nc2ccc(O)cc2)=C/C(=N/S(=O)(=O)c2cccs2)c2ccccc21
active: [1] 85.2% | [2] 72% | [4] 68% | [5] 79.7% | [6] 101% | [7] 87.6% | [8] 95.2%
inactive: [3] 29.5%

C=CCn1c(C)cc(C2=NNC(=NCC)SC2)c1C
active: [1] 87% | [2] 85.3% | [3] 74.7% | [4] 81% | [9] 77.4% | [10] 73% | [5] 82.1% | [6] 75.7% | [7] 79.8% | [8] 75.6% | [11] 81.8% | [12] 93% | [13] 82% | [14] 105%

Cc1oc2c(F)c(F)c(F)c(F)c2c1S(=O)(=O)Nc1cccc(C(F)(F)F)c1
inactive: [1] -6.6% | [2] 11.6% | [3] 12.8% | [4] 4.85%
active: [9] 100% | [10] 93.3%

CC[C@H]1CN2CCc3cc(OC)c(OC)cc3[C@@H]2C[C@@H]1C[C@H]1NCCc2cc(OC)c(OC)cc21
inactive: [18] -0.09%
active: [15] 102% | [16] 92.8% | [1] 98.3% | [2] 97.2% | [3] 92.6% | [4] 96.4% | [17] 30.7% | [9] 97.8% | [10] 99.2% | [5] 94.6% | [6] 109% | [7] 97.7% | [8] 96.4%

Cc1sc(NC(=O)/C=C/c2ccc3c(c2)OCO3)nc1-c1ccccc1
active: [2] 59.1% | [4] 57.7% | [5] 42.9% | [6] 74.9% | [7] 74.1% | [8] 70.9%
inactive: [1] 24.4% | [3] 32.1%

CC(=O)c1cccc(N=c2scc(-c3ccc(S(=O)(=O)N4CCOCC4)cc3)n2CCO)c1
inactive: [1] 21.9% | [3] -14.3%
active: [2] 47.4% | [4] 49.4% | [5] 35.2% | [6] 63.3% | [7] 69.7% | [8] 61.1%

CN(Cc1ccccc1)C1=CC(=[N+]2CCCC2)CC(C)(C)C1
inactive: [3] 7.51%
active: [1] 64.6% | [2] 67.9% | [4] 63.1% | [5] 44.2% | [6] 109% | [7] 79.9% | [8] 89.6%

Cc1ccsc1C(=O)OCC(=O)c1cc(C)n(CC2CCCO2)c1C (stereo not drawn)
inactive: [10] 50.3% | [6] 15.3%
active: [1] 73.4% | [2] 65.6% | [3] 49.5% | [4] 44.4% | [9] 70.8% | [5] 66.9% | [7] 61.6% | [8] 39.8% | [11] 59.5% | [12] 85% | [13] 78.4% | [14] 97.7%

COc1ccc(Nc2ncnc3ccc(Br)cc23)c(OC)c1
inactive: [2] 9.75% | [4] 8.18% | [11] 32.4% | [13] 7.13% | [14] 11.9%
active: [1] 67.1% | [3] 68.4% | [9] 85.3% | [10] 75.5% | [5] 86% | [6] 47.3% | [7] 79.2% | [8] 30.8% | [12] 93.8%

O=C(c1ccccc1)c1nn(-c2ccc(Cl)cc2)c(=O)cc1C(F)(F)F
inactive: [3] 21.8%
active: [1] 65.3% | [2] 62.6% | [4] 51.2% | [5] 73.3% | [6] 72.6% | [7] 70% | [8] 74.8%

CCOc1cc(/C=C(/C#N)c2ccc(Cl)cc2)cc(Cl)c1OCC(=O)O
active: [1] 51.4% | [2] 45.5% | [4] 36.9% | [10] 77.7% | [11] 77.6% | [12] 91%
inactive: [3] 29.6% | [9] 62.7%

O=C(N/N=C(\c1ccccc1)c1cccnc1)c1cccc(F)c1
inactive: [1] 37.5% | [3] 31%
active: [2] 31.2% | [4] 43% | [5] 84% | [6] 97.7% | [7] 85.7% | [8] 58.5%

CN(C)c1ccc(/C=C/c2ccc3ccccc3n2)cc1
inactive: [1] 33.3% | [2] 29% | [3] 0.35% | [4] 14.3% | [8] 29.4%
active: [5] 55.6% | [6] 59.3% | [7] 72.4%

COc1ccc(-c2cn[nH]c2C)cc1OC
inactive: [1] 21.1% | [2] 10.4% | [3] 12.1% | [4] 10.7%
